Experimental data as given in PubChem BioAssay (EPA / NIEHS).
Records with an inconclusive call do not appear. The source made the active and inactive calls. How the source made its calls, unless noted: active means hit-call score of the fitted dose curve at least 0.9, where 1 is the maximum; inactive means score below 0.9.

Legend:
[1] = ATG_TCF_b_cat_CIS: Attagene CIS-FACTORIAL HepG2 Assay for human T-Cell-Factor with beta-catenin (TCF/b-cat) (AID 2282965); details: HepG2 TCF/beta-catenin cis-reporter transcription, actives raise or lower the signal
Outline: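 HepG2, transient MRTU transfection, cis-element-driven reporters (endogenous TFs). 24 h compound exposure. Readout: reporter mRNA by RT-PCR + 6-FAM primer extension, HpaI digest, capillary electrophoresis. Gain/loss fit vs DMSO baseline.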

[2] = ATG_TAL_CIS: Attagene CIS-FACTORIAL HepG2 Assay for human TAL Basal Promoter (AID 2282966); details: HepG2 Attagene cis-factorial TAL promoter reporter; actives raise or lower the signal;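 further: background control endpoint measuring basal TAL promoter reporter mRNA not a specific factor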
Outline: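 Readout: reporter mRNA, fluorescence by CE. System: HepG2, transient multi-reporter transfection, endogenous TF activity. Exposure: 24 h. Analysis: bidirectional, DMSO-normalized; background control.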

[3] = ATG_TGFb_CIS: Attagene CIS-FACTORIAL HepG2 Assay for human Transforming Growth Factor (TGF) (AID 2282967); details: HepG2 Attagene CIS TGFb reporter, mRNA transcription; actives raise or lower the signal
Outline: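 Readout: fluorescently labeled reporter cDNA fragments resolved by capillary electrophoresis after RT-PCR. Transfected HepG2 cells dosed for 24 h; endogenous TF activity at TGFB1-linked cis element; gain or loss fitted relative to DMSO.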

[4] = ATG_VDRE_CIS: Attagene CIS-FACTORIAL HepG2 Assay for human Vitamin D Receptor Element (VDRE) (AID 2282968); details: HepG2 VDRE cis-reporter transcription, actives raise or lower the signal
Outline: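 Cell-based multiplexed reporter format in human liver HepG2 cells, 24 h post-dose. Fluorescence from capillary electrophoresis of reporter cDNA gives the signal, with DMSO as negative control and baseline.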

[5] = molecular target: Estrogen receptor (Homo sapiens) (UniProt P03372); assay: ATG_ERa_TRANS: Attagene TRANS-FACTORIAL HepG2 Assay for human Estrogen Receptor alpha (ERa) (AID 2282970; active means hit-call score of the fitted dose curve at least 0.9, where 1 is the maximum); details: HepG2 Attagene TRANS ERa GAL4 reporter, mRNA
Outline: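 Transactivation via ERa-Gal4 chimera in HepG2; 24 hour incubation; reporter mRNA detected by fluorescence RT-PCR and capillary electrophoresis.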

[6] = molecular target: X-box-binding protein 1 (Homo sapiens) (UniProt P17861); assay: ATG_Xbp1_CIS: Attagene CIS-FACTORIAL HepG2 Assay for human X-box Binding Protein 1 (XBP1) (AID 2282972); details: HepG2 XBP1 cis-element reporter, Attagene multiplex; actives raise or lower the signal
Outline: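 HepG2, transient MRTU transfection (cis-promoter driven), 24 h compound exposure. Total RNA → oligo(dT) RT → PCR → 6-FAM labeling → HpaI cut → CE. Bidirectional fit vs DMSO.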

[7] = ATG_M_19_TRANS: Attagene TRANS-FACTORIAL HepG2 Assay for M19 Transcription Factor (Internal Marker) (AID 2282974; active means hit-call score of the fitted dose curve at least 0.9, where 1 is the maximum); details: HepG2 Attagene TRANS-FACTORIAL M19 internal marker reporter
Outline: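 Multiplexed TRANS format: HepG2 liver cells bearing transient GAL4-UAS reporter units, chemical treatment 24 h, reporter transcripts quantified by RT-PCR plus capillary electrophoresis. DMSO defines baseline.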

[8] = ATG_GAL4_TRANS: Attagene TRANS-FACTORIAL HepG2 Assay for GAL4 (Internal Marker) (AID 2282976; active means hit-call score of the fitted dose curve at least 0.9, where 1 is the maximum); details: HepG2 Attagene TRANS GAL4 internal marker reporter
Outline: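 Fluorescence from capillary electrophoresis of labelled RT-PCR products quantifies reporter mRNA induction after 24 h dosing of HepG2 cells carrying transfected GAL4-UAS reporter transcription units. Vehicle DMSO serves as baseline.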

[9] = molecular target: Steroid hormone receptor ERR1 (Homo sapiens) (UniProt P11474); assay: ATG_ERRa_TRANS: Attagene TRANS-FACTORIAL HepG2 Assay for human Estrogen-Related Receptor alpha (ERRa) (AID 2282971; active means hit-call score of the fitted dose curve at least 0.9, where 1 is the maximum); details: HepG2 Attagene TRANS reporter, ERRa transactivation
Outline: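 HepG2 cells were transiently transfected with multiple GAL4-UAS reporter units, then dosed with compound for 24 h. Total RNA was reverse-transcribed, reporter cDNA PCR-amplified and fluorescently labelled, and fragments resolved by capillary electrophoresis; induction was compared with DMSO.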

Measured: AC50

Chain of X-box-binding protein 1 (Homo sapiens) (P17861 whole entry, looked up): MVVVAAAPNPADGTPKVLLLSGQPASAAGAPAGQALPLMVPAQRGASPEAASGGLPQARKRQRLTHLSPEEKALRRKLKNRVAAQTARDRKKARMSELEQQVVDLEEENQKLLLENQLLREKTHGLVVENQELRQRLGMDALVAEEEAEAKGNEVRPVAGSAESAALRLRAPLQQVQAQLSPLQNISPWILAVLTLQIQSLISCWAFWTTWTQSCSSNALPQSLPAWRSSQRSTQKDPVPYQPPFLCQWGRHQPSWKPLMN
Chain of Steroid hormone receptor ERR1 (Homo sapiens) (P11474 whole entry, looked up, the tested form may be a part): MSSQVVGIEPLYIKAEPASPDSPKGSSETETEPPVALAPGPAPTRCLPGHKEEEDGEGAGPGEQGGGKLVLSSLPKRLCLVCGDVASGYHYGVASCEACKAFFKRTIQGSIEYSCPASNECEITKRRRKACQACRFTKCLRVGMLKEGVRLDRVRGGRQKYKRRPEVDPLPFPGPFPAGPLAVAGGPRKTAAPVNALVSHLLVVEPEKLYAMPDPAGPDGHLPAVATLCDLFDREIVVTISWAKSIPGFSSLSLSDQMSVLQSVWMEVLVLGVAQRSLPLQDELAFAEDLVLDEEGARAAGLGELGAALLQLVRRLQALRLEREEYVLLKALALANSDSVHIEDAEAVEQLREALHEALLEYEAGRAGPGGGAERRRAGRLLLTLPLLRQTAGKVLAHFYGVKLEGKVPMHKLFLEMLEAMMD
Chain of Estrogen receptor (Homo sapiens) (P03372 whole entry, looked up, the tested form may be a part): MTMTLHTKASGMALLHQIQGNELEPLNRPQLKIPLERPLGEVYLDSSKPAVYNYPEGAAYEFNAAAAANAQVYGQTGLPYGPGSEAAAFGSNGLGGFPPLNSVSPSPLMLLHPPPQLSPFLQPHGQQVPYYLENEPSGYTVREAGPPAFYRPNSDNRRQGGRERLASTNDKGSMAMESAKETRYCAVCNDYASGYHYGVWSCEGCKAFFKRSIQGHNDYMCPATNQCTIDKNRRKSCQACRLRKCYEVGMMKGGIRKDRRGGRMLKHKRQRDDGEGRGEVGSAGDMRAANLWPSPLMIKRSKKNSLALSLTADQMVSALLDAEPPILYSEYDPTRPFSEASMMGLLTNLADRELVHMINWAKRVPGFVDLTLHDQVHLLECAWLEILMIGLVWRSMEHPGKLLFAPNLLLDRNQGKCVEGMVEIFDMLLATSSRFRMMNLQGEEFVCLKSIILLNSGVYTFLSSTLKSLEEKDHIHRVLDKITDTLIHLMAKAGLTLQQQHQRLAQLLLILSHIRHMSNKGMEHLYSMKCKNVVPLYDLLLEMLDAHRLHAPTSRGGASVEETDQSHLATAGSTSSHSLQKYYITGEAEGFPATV

CCCCCC/C=C/CCCCCCCC(=O)O
not listed: [8] | [9]
inactive: all other assays above

CCCCCCCC/C=C\CCCCCCCC(=O)N(C)CC(=O)O
not listed: [8] | [9]
inactive: all other assays above

COc1ccccc1C=O
not listed: [9]
inactive: all other assays above

O=C(O)C(F)(F)C(F)(F)C(F)(F)C(F)(F)C(F)(F)C(F)(F)C(F)F
active: [5] 41.4 µM
not listed: [7] | [9]
inactive: all other assays above

CCCCCCCCCCCCC[N+](C)(C)Cc1ccccc1
not listed: [7] | [8] | [9]
inactive: all other assays above

OC(O)C(F)(F)C(F)(F)F
not listed: [6] | [7]
inactive: all other assays above

CCOC(=O)CCC(C)=O
not listed: [9]
inactive: all other assays above

Brc1nc2ccccc2s1
not listed: [9]
inactive: all other assays above

Oc1ccc2c(c1)CCC2
active: [5] 22.6 µM
not listed: [6] | [7]
inactive: all other assays above

Brc1ccccn1
not listed: [9]
inactive: all other assays above

CCN(CC)c1ccc(N=Nc2ccccc2)cc1
active: [4] 7.19 µM
not listed: [8] | [9]
inactive: all other assays above

CSc1ccc(Cl)cc1
not listed: [8] | [9]
inactive: all other assays above

CC(C)(C)c1cc(CCC(=O)NCCCCCCNC(=O)CCc2cc(C(C)(C)C)c(O)c(C(C)(C)C)c2)cc(C(C)(C)C)c1O
active: [4] 0.811 µM
not listed: [7] | [9]
inactive: all other assays above

CCCCCCCCCCCCCCCCC
not listed: [7] | [8] | [9]
inactive: all other assays above

NC(=O)C(F)(F)C(F)(F)C(F)(F)C(F)F
not listed: [7] | [9]
inactive: all other assays above

O=C(O)C(F)(F)C(F)(F)C(F)(F)OC(F)(C(F)(F)F)C(F)(F)F
active: [1] 285 µM
not listed: [9]
inactive: all other assays above

O=C(O)CCC(F)(F)C(F)(F)C(F)(F)C(F)(F)C(F)(F)C(F)(F)C(F)(F)F
active: [1] 150 µM
not listed: [8] | [9]
inactive: all other assays above

CCc1cccc(C)c1N(C(=O)C(=O)O)C(C)COC (centres undefined)
not listed: [9]
inactive: all other assays above

OCCCc1cccnc1
not listed: [7] | [9]
inactive: all other assays above

O=C(Cl)C(F)(F)C(F)(F)C(F)(F)C(F)(F)C(F)(F)C(F)(F)C(F)(F)F
active: [5] 53.1 µM
inactive: [1] | [2] | [3] | [4] | [6]

CCCCOC(=O)[C@H](C)O
not listed: [9]
inactive: all other assays above

O=C(Cl)C(F)(F)C(F)(F)C(F)(F)C(F)(F)C(F)(F)C(F)(F)F
not listed: [6] | [7]
inactive: all other assays above

O=S(=O)(O)CCC(F)(F)C(F)(F)C(F)(F)C(F)(F)C(F)(F)C(F)(F)C(F)(F)C(F)(F)F
not listed: [6] | [7]
inactive: all other assays above

OCCC(O)CO (centres undefined)
not listed: [9]
inactive: all other assays above

OCCCCC(F)(F)C(F)(F)C(F)(F)C(F)(F)F
not listed: [7] | [8] | [9]
inactive: all other assays above

O=C(O)C(F)(F)C(F)(F)C(F)(F)C(=O)O
not listed: [8] | [9]
inactive: all other assays above

FC(F)(F)C(F)(F)C(F)(F)C(F)(F)C(F)(F)C(F)(F)CC[Si](Cl)(Cl)Cl
not listed: [6] | [7]
inactive: all other assays above

CCN(CC)c1ccc(C=O)c(O)c1
active: [4] 32.5 µM
not listed: [7] | [9]
inactive: all other assays above

CCN(CC)c1ccc2c(c1)Oc1cc(N(CC)CC)ccc1C21OC(=O)c2ccccc21
active: [1] 50 µM | [4] 1.32 µM
not listed: [7] | [9]
inactive: all other assays above

NCC(F)(F)C(F)(F)C(F)(F)C(F)(F)C(F)(F)C(F)(F)C(F)(F)C(F)(F)F
not listed: [6] | [7]
inactive: all other assays above

Nc1cc([N+](=O)[O-])cc(Cl)c1O
not listed: [9]
inactive: all other assays above

CCCCCCCCCc1ccc(OCCO)cc1
active: [1] 21.5 µM
not listed: [8] | [9]
inactive: all other assays above

CC(C)CCCC(C)CCO (centres undefined)
not listed: [9]
inactive: all other assays above

Oc1ccc(C2(c3ccc(O)c(C4CCCCC4)c3)CCCCC2)cc1C1CCCCC1
active: [1] 33.4 µM | [2] 17.9 µM | [4] 0.619 µM | [6] 6.08 µM
inactive: [3] | [5] | [8]

CCCCCCCCCCCC(=O)Cl
inactive: [2] | [3] | [4] | [5] | [6]
active: [1] 161 µM

O=C1OC(=O)c2ccc3c4c(ccc1c24)C(=O)OC3=O
not listed: [7] | [9]
inactive: all other assays above

CC(C)(C)c1cc(Cc2cc(C(C)(C)C)c(O)c(C(C)(C)C)c2)cc(C(C)(C)C)c1O
active: [4] 2.31 µM
not listed: [8] | [9]
inactive: all other assays above
